About 83,000 compounds went through this panel and 20% of them were active in at least one assay; those are over-represented in the sample as a whole.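 Interpretation: 100, growth as untreated; towards 0, rising growth inhibition; 0, no net growth; 0 to -100, cell death. Compounds scoring below 10 were considered active.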 The source made the active and inactive calls.
Key:
Experiment in all cases: NCI-60 one-dose screen, 48 h (100 = growth as untreated, 0 = no growth, -100 = all killed)
Settings in all cases: 10 µM unless noted
HCT-15 colon = system: HCT-15 colon
HT29 colon = system: HT29 colon
SNB-75 CNS = system: SNB-75 CNS
SNB-19 CNS = system: SNB-19 CNS
U251 CNS = system: U251 CNS
PC-3 prostate = system: PC-3 prostate
LOX IMVI melanoma = system: LOX IMVI melanoma
EKVX NSCLC = system: EKVX NSCLC
UO-31 renal = system: UO-31 renal
TK-10 renal = system: TK-10 renal
ACHN renal = system: ACHN renal
CAKI-1 renal = system: CAKI-1 renal
A498 renal = system: A498 renal
MOLT-4 leukemia = system: MOLT-4 leukemia
SK-MEL-2 melanoma = system: SK-MEL-2 melanoma
CCRF-CEM leukemia = system: CCRF-CEM leukemia
SK-MEL-5 melanoma = system: SK-MEL-5 melanoma
UACC-62 melanoma = system: UACC-62 melanoma
SK-MEL-28 melanoma = system: SK-MEL-28 melanoma
SN12C renal = system: SN12C renal

Measured: growth

CCC#CC[C@H](O)C/C=C1/C(=O)C=C[C@@H]1C/C=C\CCCC(=O)OC
active: HCT-15 colon 3.26% | HT29 colon -80.2% | U251 CNS 0.174% | PC-3 prostate 1.55% | LOX IMVI melanoma -72.2% | UO-31 renal -65.4% | TK-10 renal 2.33% | ACHN renal -82.8% | CAKI-1 renal -18.3% | MOLT-4 leukemia 1.17%
inactive: SNB-75 CNS 43.5% | SNB-19 CNS 23.8% | EKVX NSCLC 23.7% | A498 renal 95.7%

CCOc1ccc(C(C)=O)cc1NC(=O)c1cccc(-c2nnn(CC)n2)c1
inactive: HCT-15 colon 46.8% | SNB-19 CNS 36.5% | U251 CNS 22.1% | PC-3 prostate 27.3% | LOX IMVI melanoma 49.2% | EKVX NSCLC 54.5% | UO-31 renal 38.4% | TK-10 renal 64.4% | ACHN renal 50.8% | CAKI-1 renal 33.1% | CCRF-CEM leukemia 11.9% | MOLT-4 leukemia 27.8%
active: HT29 colon 7.72% | SNB-75 CNS 6.99% | SK-MEL-2 melanoma -5.73% | A498 renal -6.01%

O=[N+]([O-])c1cnc(N2CCN(CC3CC3)CC2)nc1N1CCN(CC2CC2)CC1
inactive: HCT-15 colon 96% | HT29 colon 87% | SNB-75 CNS 81% | SNB-19 CNS 100% | U251 CNS 98.4% | SK-MEL-5 melanoma 99.5% | UACC-62 melanoma 110% | LOX IMVI melanoma 99.6% | SK-MEL-28 melanoma 91.3% | SK-MEL-2 melanoma 98.5% | EKVX NSCLC 86.5% | SN12C renal 98.2% | UO-31 renal 80.2% | TK-10 renal 102% | ACHN renal 104% | CAKI-1 renal 92.5% | A498 renal 86.6% | CCRF-CEM leukemia 106%

NC(=NC1C2CC3CC(C2)CC1C3)Nc1ccc(I)cc1 (configuration not stated)
inactive: HCT-15 colon 43.9% | SNB-75 CNS 57.1% | SNB-19 CNS 27.5% | U251 CNS 50.4% | PC-3 prostate 36.9% | LOX IMVI melanoma 61.9% | SK-MEL-2 melanoma 50.3% | EKVX NSCLC 32.2% | UO-31 renal 18.6% | TK-10 renal 43.5% | CAKI-1 renal 18%
active: HT29 colon 9.6% | ACHN renal 7.41% | CCRF-CEM leukemia 8.16%

O=C1c2cccc3cccc(c23)C(=O)N1CCCCN1CCN(CCCCOc2ccc(-c3nc4ccc(N5CCOCC5)cc4[nH]3)cc2)CC1
inactive: HCT-15 colon 87.8% | HT29 colon 83.3% | SNB-75 CNS 84.8% | SNB-19 CNS 89.4% | U251 CNS 74.6% | SK-MEL-5 melanoma 89.2% | UACC-62 melanoma 92.8% | LOX IMVI melanoma 93.7% | SK-MEL-28 melanoma 81.5% | SK-MEL-2 melanoma 90.4% | EKVX NSCLC 91.7% | SN12C renal 94.7% | UO-31 renal 32.8% | TK-10 renal 114% | ACHN renal 104% | CAKI-1 renal 79.8% | A498 renal 111% | CCRF-CEM leukemia 30.8% | MOLT-4 leukemia 52.3%

O=c1oc2c(C(F)(F)F)cccc2cc1-c1csc(Nc2ccc(OCCF)cc2)n1
active: HT29 colon -11.5% | U251 CNS 5.11% | A498 renal -9.67% | CCRF-CEM leukemia 5.28%
inactive: HCT-15 colon 17.3% | SNB-75 CNS 19.3% | SNB-19 CNS 27.7% | PC-3 prostate 21% | SK-MEL-2 melanoma 18% | EKVX NSCLC 38% | UO-31 renal 40.3% | TK-10 renal 59.7% | ACHN renal 23.2% | CAKI-1 renal 12.2% | MOLT-4 leukemia 15.8%

COC(=O)c1ccc(NC(=O)c2ccc(-c3cccc([N+](=O)[O-])c3)o2)cc1
inactive: HCT-15 colon 101% | HT29 colon 103% | SNB-75 CNS 82.4% | SNB-19 CNS 94.4% | U251 CNS 100% | SK-MEL-5 melanoma 97.8% | UACC-62 melanoma 95.5% | LOX IMVI melanoma 96.1% | SK-MEL-28 melanoma 100% | SK-MEL-2 melanoma 98.4% | EKVX NSCLC 79% | SN12C renal 97.3% | UO-31 renal 72.9% | TK-10 renal 111% | ACHN renal 94.6% | CAKI-1 renal 88% | A498 renal 105% | CCRF-CEM leukemia 107% | MOLT-4 leukemia 103%

Cc1ccc(C2Oc3ccccc3C3CC(c4cccs4)=NN32)cc1 (configuration not stated)
inactive: HCT-15 colon 100% | HT29 colon 109% | SNB-75 CNS 81.7% | SNB-19 CNS 96% | U251 CNS 92.5% | SK-MEL-5 melanoma 96.3% | UACC-62 melanoma 96.2% | LOX IMVI melanoma 94.4% | SK-MEL-28 melanoma 103% | SK-MEL-2 melanoma 98.2% | EKVX NSCLC 80.9% | SN12C renal 92.5% | UO-31 renal 65.3% | TK-10 renal 108% | ACHN renal 98.7% | CAKI-1 renal 82.3% | A498 renal 107% | CCRF-CEM leukemia 95.3% | MOLT-4 leukemia 97.5%

COc1ccc2nc(NC(=O)CSc3nnc4n3S(=O)(=O)c3ccccc3N4c3ccccc3)sc2c1
inactive: HCT-15 colon 93.7% | HT29 colon 102% | SNB-75 CNS 77.5% | SNB-19 CNS 97.2% | U251 CNS 94.9% | SK-MEL-5 melanoma 99.1% | UACC-62 melanoma 82.6% | LOX IMVI melanoma 85.5% | SK-MEL-28 melanoma 109% | SK-MEL-2 melanoma 87.9% | EKVX NSCLC 94.4% | SN12C renal 107% | TK-10 renal 103% | ACHN renal 92.8% | A498 renal 121%
active: UO-31 renal -39.9% | CAKI-1 renal -0.617% | CCRF-CEM leukemia -19.7% | MOLT-4 leukemia 6.47%

Nc1ccc(-c2cc3c(Nc4ccc(Oc5cccc(C(F)(F)F)c5)c(Cl)c4)ncnc3s2)cc1
inactive: HCT-15 colon 44.6% | HT29 colon 64% | SNB-75 CNS 78.1% | SNB-19 CNS 89.8% | U251 CNS 79% | SK-MEL-5 melanoma 70.9% | UACC-62 melanoma 81.9% | LOX IMVI melanoma 50.1% | SK-MEL-28 melanoma 83.1% | SK-MEL-2 melanoma 88.1% | EKVX NSCLC 54.8% | SN12C renal 57.3% | UO-31 renal 47.3% | TK-10 renal 90.3% | ACHN renal 60.5% | CAKI-1 renal 60.3% | A498 renal 89.5% | CCRF-CEM leukemia 48.9% | MOLT-4 leukemia 48.2%

C(=N/Nc1ncc(-c2cc3cc(-c4ccccc4)ccc3o2)s1)/c1cccs1
inactive: HCT-15 colon 99.2% | HT29 colon 99.6% | SNB-75 CNS 100% | SNB-19 CNS 99.3% | U251 CNS 99.5% | SK-MEL-5 melanoma 96.8% | UACC-62 melanoma 90.7% | LOX IMVI melanoma 98.7% | SK-MEL-28 melanoma 96.1% | SK-MEL-2 melanoma 99.7% | EKVX NSCLC 94.9% | SN12C renal 87.6% | UO-31 renal 84.8% | TK-10 renal 97.5% | ACHN renal 97.9% | CAKI-1 renal 103% | A498 renal 32.5% | CCRF-CEM leukemia 97.5% | MOLT-4 leukemia 96.5%

Cc1[nH]c(-c2cc(N)ccc2Cl)c2c1C(=O)CCCC2
active: SNB-75 CNS 1.7% | SK-MEL-5 melanoma 1.73% | LOX IMVI melanoma 3.58% | TK-10 renal 1.81% | CAKI-1 renal 2.45%
inactive: HCT-15 colon 17.7% | HT29 colon 12.8% | SNB-19 CNS 35.6% | U251 CNS 38.5% | UACC-62 melanoma 15.7% | SK-MEL-28 melanoma 59.1% | SK-MEL-2 melanoma 31% | EKVX NSCLC 36.5% | SN12C renal 35% | UO-31 renal 10.1% | ACHN renal 19.8% | A498 renal 27% | CCRF-CEM leukemia 52.3% | MOLT-4 leukemia 52.7%

c1csc(C2=NN3C(C2)c2ccccc2OC3c2ccncc2)c1 (configuration not stated)
inactive: HCT-15 colon 95.5% | HT29 colon 107% | SNB-75 CNS 82.2% | SNB-19 CNS 90.5% | U251 CNS 91.5% | SK-MEL-5 melanoma 92.7% | UACC-62 melanoma 94.1% | LOX IMVI melanoma 89.3% | SK-MEL-28 melanoma 107% | SK-MEL-2 melanoma 96.3% | EKVX NSCLC 78.2% | SN12C renal 89.9% | UO-31 renal 64.5% | TK-10 renal 111% | ACHN renal 97.7% | CAKI-1 renal 78.2% | A498 renal 110% | CCRF-CEM leukemia 95.8% | MOLT-4 leukemia 94.4%

COc1ccc(S(=O)(=O)N2CCCCCC2)cc1NC(=O)c1[nH]c(C)c2c1CCCCC2=O
inactive: HCT-15 colon 12.8% | HT29 colon 16.8% | SNB-19 CNS 38.2% | U251 CNS 29.9% | UACC-62 melanoma 15.8% | SK-MEL-28 melanoma 49.8% | SK-MEL-2 melanoma 43.4% | EKVX NSCLC 38.4% | SN12C renal 36.9% | UO-31 renal 12.1% | TK-10 renal 15.3% | ACHN renal 25.2% | CAKI-1 renal 12.7% | CCRF-CEM leukemia 33.7% | MOLT-4 leukemia 30.6%
active: SNB-75 CNS 4.93% | SK-MEL-5 melanoma -43.8% | LOX IMVI melanoma -33.6% | A498 renal -25.6%

Cc1ccc(/C=C2\SC(=S)N(CC(=O)NCCCN3CCOCC3)C2=O)cc1
inactive: HCT-15 colon 96.3% | HT29 colon 109% | SNB-75 CNS 87.2% | SNB-19 CNS 94.5% | U251 CNS 100% | SK-MEL-5 melanoma 97.1% | UACC-62 melanoma 99.7% | LOX IMVI melanoma 91.7% | SK-MEL-28 melanoma 100% | SK-MEL-2 melanoma 107% | EKVX NSCLC 93.7% | SN12C renal 92.1% | UO-31 renal 83.9% | TK-10 renal 117% | ACHN renal 90.5% | CAKI-1 renal 89.4% | A498 renal 96.1% | CCRF-CEM leukemia 104% | MOLT-4 leukemia 101%

Source: PubChem BioAssay (NCI)
